High-throughput results from PubChem.
Shown is part of a subset that was picked to be rich in hits.
Pf Dd2 growth: Plasmodium falciparum Dd2 growth inhibition; P. falciparum Dd2 growth, SYBR Green, 72 h; hit rate 4.3% among 120,000; Potency, µM (titrated, usually from 28.9 µM), for inactives: at the top dose activity, negative = inhibition, most hits filed as inhibitors; active = well fitted inhibition curve with a large enough effect;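 note: plate controls were DMSO vehicle for no effect and reference drug for full effect; nearly all actives have a fitted effect of over 65% in size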
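Readout: SYBR Green fluorescence, 485 nm excitation, 535 nm emission, after ~16 h lysis at 37C. Before that, Dd2-infected red cells (2.5% hematocrit) grew 72 h with compound, 29 uM top final concentration.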
* hit, by the source's call; i = inactive; [ ] = dose if it differs, or a comment. Potency is the fitted concentration of half-maximal effect.

SMILES	Pf Dd2 growth
CCc1ccc(C2=CC(c3c(F)cccc3Cl)n3c(nc4ccccc43)N2)cc1 (stereo not drawn)	24.2%
COc1cccc(NC(=O)c2sc3nc(C)c(C(=O)Nc4ccc(C)cc4C)c(-c4ccc(Br)cc4)c3c2N)c1	8.91µM*
O=C(c1cn(-c2ccccc2)nn1)N(Cc1cccnc1)C1CCNCC1	i
COc1ccc2nc(C[C@@H]3C[C@@H](C(C)C)[C@H](CNC(=O)[C@@H]4CCCC[C@@H]4C(=O)O)C=C3C)[nH]c2c1	-24.3%
CCOC(=O)C1CCCN(S(=O)(=O)c2cc3c4c(c2)CC(=O)N4CCC3)C1 (stereo not drawn)	-8.7%
CN1CC(=O)N(C2CCCNCC2)Cc2c(NC3CCCCC3)ncnc21 (stereo not drawn)	-13.2%
CC(c1nc(-c2ccc(Cl)cc2)nn1CC(=O)O)N1CCCC1=O (stereo not drawn)	0.3%
O=C(Cn1c2ncccc2c(=O)n1-c1ccccc1)Nc1ccc(Cl)cc1C(F)(F)F	7.6%
CN1CCN(C(=O)CSCc2ccccc2Cl)[C@H]2CS(=O)(=O)C[C@H]21	-10.3%
O=c1n(CC2CC2)nc2n1CCN(S(=O)(=O)c1ccc(Cl)s1)CC2	-10.5%
c1ccc(OCc2nc(C3CCCNC3)no2)cc1 (stereo not drawn)	5.62µM*
CCOc1cc(CNc2ccc(O)cc2)cc(Cl)c1OCc1ccccc1	12.6µM*
CC(C)(C)CN1CCNc2cc(Nc3cccnc3)ncc2C1	-19.9%[44.1 µM]
COCCN1C(=O)[C@@H]2C[C@@H](CN2Cc2ccc(C#N)cc2)Oc2ccccc21	-11.3%[44.1 µM]
O=C1NCc2ccccc2CC12CCCCN2Cc1ccnc2ccccc12 (stereo not drawn)	8.91µM*
COc1ccc(C(N)CC(=O)N2CCC3(CC2)CN(C)C(=O)O3)cc1OC (stereo not drawn)	-9.5%
O=C(c1ccccc1)N1CC2(CCCCN2Cc2cccnc2)Cc2ccccc21 (stereo not drawn)	10µM*
CN1C(=O)CCC2(CNC(=O)c3cn[nH]c3-c3ccccc3)CCC=C12 (stereo not drawn)	16.4%
CC1=C[C@@H](CC#N)[C@H](C(C)C)C[C@H]1CC(=O)N1CCN(c2ncccn2)CC1	i
Cc1noc(C)c1CC(=O)NCC12CCC=C1NC(=O)CC2 (stereo not drawn)	12.0%
CC(C)C[C@@H]1N[C@H](C(=O)NCCN(C)C)Cc2cn(Cc3ccccn3)c3cccc1c23	-18.8%[44.1 µM]
N[C@@H](Cc1cnc[nH]1)C(=O)N1CCC(c2cc(-c3ccccc3Cl)n[nH]2)CC1	-16.1%
CC(=O)N1CCc2c(sc3c2c(=O)n(Cc2ccccc2)c(=O)n3Cc2cc(C)ccc2C)C1	-15.9%
Cc1ccc(-n2cc(CN(C)C(C)C(=O)N(C)C)c(-c3cccc(C)c3)n2)cc1 (stereo not drawn)	3.98µM*
O=C(NC1CC(c2nnc(CO)n2C2CC2)C1)c1cccn2cnnc12 (stereo not drawn)	-23.9%
SMILES	Pf Dd2 growth
O=C1CC(c2ccccc2)N(Cc2ccncc2)CCCN(C(=O)CN2C(=O)CCC2=O)CCN1 (stereo not drawn)	-19.3%
c1ccc2c(c1)CCCN2CCCNc1ncncn1	-15.4%
O=C(N[C@H](c1cccs1)C1CC(O)C1)c1cnn2cc(CCO)cnc12 (stereo partly drawn)	0.9%
CNC(=O)[C@@H]1C[C@H](Oc2ccccc2)CN1C(=O)c1ocnc1C	-13.1%
CCOc1ccc(-n2c(C)nc3cc(C(=O)NCCC4=CCCCC4)ccc32)cc1	-7.4%
O=C(c1c(OCC2CC2)cc(=O)n2c1CCCCC2)N1CCN(c2ccccn2)CC1	8.8%
COc1cc(C2c3c(-c4ccc(C)cc4)n[nH]c3C(=O)N2c2ccc(F)cc2)ccc1O (stereo not drawn)	i
CCn1ccc(C(=O)N2CCc3nc(NC)nc(C(=O)N4CCCC4)c3C2)n1	-11.2%
O=C(c1cccc(O)c1)N1CCC(CO)(CN2CCCC2)CC1	-0.7%
Cc1cc(C)n(CC(=O)NCc2cc(N3CCOCC3)ncn2)c(=O)n1	-5.6%
O=C(c1cc2cc(F)ccc2[nH]1)N1CCC(CO)(CCCc2ccccc2)CC1	-12.7%
CCc1cccc(-n2c(=O)c3cccnc3n2CC(=O)NCc2ccccc2)c1	1µM*
COCCNC(=O)c1ccc2c(c1)ncn2-c1cc(C)ccc1OC	-10.8%
Cc1coc2c(C)c3oc(=O)c(CC(=O)NCc4ccccc4)c(C)c3cc12	-7.7%
CC(C)C[C@@H]1N[C@H](C(=O)N2CCOCC2)Cc2cn(Cc3nccn3C)c3cccc1c23	11.2µM*
CCOc1ccc(-c2cn3c(n2)sc2cc(C(=O)NCCc4ccc(OC)c(OC)c4)ccc23)cc1	3.55µM*
COc1ccc(-c2noc(-c3cccn3CC(=O)Nc3cc(F)ccc3Cl)n2)cc1F	-10.5%
Cc1ccc(C(=O)/C=C/c2cn(CC(O)CN3CCCCCC3)c3ccccc23)cc1 (stereo not drawn)	12.6µM*
O=C(NCCCN1CCN(c2ccccc2F)CC1)c1ccc2nc(CCc3ccccc3)oc2c1	11.2µM*
CCN1CCN(C(=O)c2ccc3nccn3c2)CC1	26.0%[44.1 µM]
O=S(=O)(Cc1ccccc1)NC[C@H]1Cn2c(-c3ccc(F)cc3)cnc2CO1	i
CN1C[C@@H](CO)[C@H](NC(=O)c2ccccc2)C1	11.5%
COCC1CN(C(=O)c2ocnc2C)CC12CCNCC2 (stereo not drawn)	60.2%
COc1ccc(OC)c(NC(=O)c2ccc3c(c2)C(O)CCCCCN3C)c1 (stereo not drawn)	i
COc1ccc(CCNC(=O)c2ccc3c(Cl)c4c(nc3c2)CCCC4)cc1OC	11.2µM*
SMILES	Pf Dd2 growth
CCOC(=O)c1c(C)oc2ncnc(N3CCN(c4cccc(Cl)c4)CC3)c12	2.0%
Cc1ccc(-c2ccc3ncn(Cc4ccccn4)c(=O)c3n2)c(C)c1	i
CC[C@H]1CN(C(=O)Nc2cccc(C(F)(F)F)c2)CC[C@H]1CC(=O)N(C)CC#N	-9.1%[44.1 µM]
COc1cc(Nc2nc(-c3ccccc3)no2)cc(OC)c1OC	-4.4%
O=C(c1nc(-c2ccc(Cl)cc2)c2ccccn12)N1CCOCC1	-20.9%[44.1 µM]
CC(=O)Nc1ccc(-c2c(-c3cccc(C)c3)nn(-c3ccc(F)cc3)c2OC(C)=O)cc1	-17.0%
CCOC(=O)c1cccc(Nc2nc(-c3ccccc3)no2)c1	-6.8%
CC(C)CCN1CCCC2(CC(Cc3ccccc3)=NO2)C1 (stereo not drawn)	-18.1%[44.1 µM]
Cc1ccc(CN2CC[C@@H]3[C@H]2C(=O)NC[C@H](CCC(=O)Nc2ccccc2)N3C)cc1	11.2µM*
CCCNC(=O)C1COC2(CCN(C(=O)c3ccc(OC)cc3)CC2)N1C(=O)c1ccc(OC)cc1 (stereo not drawn)	-4.2%
O=C(NCc1ccc2c(c1)OCO2)c1ccc2c(c1)N(Cc1ccc(F)cc1)C(=O)c1ccccc1S2=O (stereo not drawn)	i
CCCCNc1oc(-c2ccc(COc3ccccc3C)o2)nc1C#N	11.2µM*
Cc1nc([C@@H]2CN(C3CCN(CCc4ccccc4)CC3)C[C@H]2C(N)=O)n[nH]1	18.1%
Cn1c(C(=O)NCc2cccnc2)cc2c1CCN(Cc1ccccc1)C2	i
CCOc1ccc(N2CC(c3nc(-c4cc(OC)c(OC)c(OC)c4)no3)CC2=O)cc1 (stereo not drawn)	36.2%
CC(C)(C)C(=O)Nc1nc2c(s1)C[C@@H]1[C@](C)(CO)[C@H](O)CC[C@@]1(C)[C@@H]2CC(=O)NCCN1CCOCC1	12.3%
Cc1ccc(Cn2c(=O)n(-c3ccccc3)c(=O)c3ccc(C(=O)NCc4ccco4)cc32)cc1	-16.0%
CCOc1ccc2c(n1)CCN(C(=O)Nc1cc(C)ccc1C)C2	-15.4%
